Laboratory results: PubChem BioAssay AID588676 (Johns Hopkins Ion Channel Center, 2011)
Out of some 310,000 compounds screened, about 3,900 (1.3%) were called active.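 Rule for the calls: active = calcium-response B-score plate-corrected more than 3 library SD below zero, starting fluorescence within 5 deviations, no agonist response on first addition; inactive = the rest.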 This excerpt belongs to a sample that is enriched for actives.

What follows are molecules tested against Mas-related G-protein coupled receptor member X1 (Homo sapiens) (UniProt Q96LB2) (assay: blockade of BAM8-22-evoked MrgX1 calcium response – HEK293 cells, Fluo-4 calcium flux, primary screen (AID 588676;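 for B-score: peak minus trough fluorescence over baseline after final BAM8-22 challenge near maximal dose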)). Conditions: Fluo-4, BAM8-22 antagonism, at 10 µM; active compounds read low.
Chain of Mas-related G-protein coupled receptor member X1 (Homo sapiens) (Q96LB2 whole entry, looked up): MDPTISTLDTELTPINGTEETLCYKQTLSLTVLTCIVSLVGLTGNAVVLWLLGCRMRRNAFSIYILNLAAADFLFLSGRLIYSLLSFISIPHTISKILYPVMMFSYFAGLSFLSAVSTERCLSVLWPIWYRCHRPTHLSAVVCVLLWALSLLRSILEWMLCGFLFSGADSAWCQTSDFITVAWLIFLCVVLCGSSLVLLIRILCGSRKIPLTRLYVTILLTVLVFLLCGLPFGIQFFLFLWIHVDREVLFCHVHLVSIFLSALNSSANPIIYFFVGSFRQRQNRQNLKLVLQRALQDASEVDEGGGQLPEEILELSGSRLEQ

B-score, active:
COc1ccc(C(=O)Nc2c(N)nc(SCC(=O)N3CCC(C)CC3)[nH]c2=O)cc1OC -5.91
Cc1cccc(NC(=O)COc2ccccc2C)n1 -4.62
COc1ccc(CC(=O)Nc2nc(-c3ccc(F)c(F)c3)cs2)cc1OC -5.43
CCNC(=O)c1c(O)c2cccc3c2n(c1=O)CC3 -5.85
COc1cc2c(cc1O)C(SC)=NC(C)(C)C2 -5.85
CCc1ccc2nc3sc(C(=O)Nc4nnc(CC)s4)c(N)c3cc2c1 -7.06
O=C(CSc1ncccn1)NC(=O)NCc1ccccc1 -6.78
Clc1ccc(-c2nc3ccccn3c2CN2CCSCC2)cc1 -5.66
CCCn1c(O)c(CN2CCCC(C)C2)c(C)c(C#N)c1=O (configuration not stated) -5.29
CCOc1ccc(NC(=O)COc2ccc(C(=O)N3CCC(C(N)=O)CC3)cc2OC)cc1 -8.23
COCCNC(=O)c1ccccc1NS(=O)(=O)c1ccc(C)c([N+](=O)[O-])c1 -4.52

B-score, inactive:
O=C1c2ccccc2C(Nc2ccc3c(c2)OCCO3)N1Cc1ccco1 (configuration not stated)
CCOC(=O)c1c(NC(=O)C(C)Sc2c[nH]c3ccccc23)sc2c1CCC2 (configuration not stated)
Cn1cnnc1SCC(=O)NNC(=O)COc1ccc(Br)cc1
Cc1ccnc(NC(=O)Cn2ccc([N+](=O)[O-])n2)c1
O=C(Cc1ccccc1)Nc1cccc(NC(=O)c2ccccc2)c1
CCCOc1ccc(Cc2c(Cl)nc(SC)nc2NC)cc1
CCOc1cc(C(=O)Nc2c(C)ccc3nsnc23)cc(OCC)c1OCC
[O-][n+]1onc2c1CCc1[nH]c(-c3ccccc3)nc1-2
O=C(/C(=C/c1cccc(Cl)c1)c1nc2ccccc2[nH]1)c1ccccc1
COc1ccc(C2=NN(C(C)=O)C(c3ccccc3)C2)cc1 (configuration not stated)
COC(=O)C1=C(O)/C(=C/c2ccc(OCC(=O)Nc3ccccc3)cc2)N=C1C
CCOC(=O)CNC(=O)CSc1ncccc1-c1nc2ccccc2[nH]1
CCC(=O)NC(Nc1nc2ccc(C)cc2s1)(C(=O)OC)C(F)(F)F (configuration not stated)
O=C(Nc1nc2ccccc2s1)c1ccc2c(c1)OCO2
Nc1nc(-c2sc3nc4c(cc3c2N)CCCC4)nc(N2CCOCC2)n1
O=C(COC(=O)c1ncc(Cl)c(Cl)c1Cl)NCc1cccs1
COc1ccc(C(=O)NCCn2nc(C)cc2C)cc1OC1CCN(C(C)=O)CC1
Cc1nc(CNS(=O)(=O)c2ccc(Oc3ccccc3)cc2)cs1
COc1ccc(C2(O)C(=O)Nc3ccccc32)cc1 (configuration not stated)
Cc1c(-c2ccccc2)cn2c1-c1ccc(C)n1CC2
Cc1c(Br)c([N+](=O)[O-])nn1CC(=O)Nc1sc2c(c1C(=O)OC(C)C)CCC(C)C2 (configuration not stated)
CC(Nc1nc(C(F)(F)F)nc2ccccc12)c1cccs1 (configuration not stated)
C=CCOc1cccc(CNCc2cccnc2)c1
ON=C1/C(=N\O)CC2(C/C1=N/O)OCCO2
O=C(CSCc1ccc(Cl)cc1)N1CCN(Cc2ccc3c(c2)OCO3)CC1
O=[N+]([O-])c1ccc(NCCCN2CCOCC2)c(Cl)c1
COc1ccc([N+](=O)[O-])cc1NC(=O)CCc1ccccc1
COc1cccc(N(CC(=O)Nc2cccc(N(C)S(C)(=O)=O)c2)S(C)(=O)=O)c1
CC1(C)Cc2cccc(OCC(=O)NCc3ccccc3)c2O1
Cc1ccc(C)n1NC(=O)c1ccc([N+](=O)[O-])cc1
O=C(c1cc(-c2ccccc2O)on1)N1CCCC1
O=C(CCCN1C(=O)c2ccccc2C1=O)Oc1ccc(Cl)cc1
CCN(CC)c1ccc(C(=O)NNC(=O)CCc2nc3ccccc3c(=O)[nH]2)cc1
Cc1cc(F)ccc1S(=O)(=O)Nc1ncnc2scc(-c3ccc(F)cc3)c12
CCN(CC(=O)Nc1cc(Cl)ccc1C)C(=O)CSCc1ccc(C)cc1
O=C(Cc1ccccc1)Nc1ccc(NC(=O)c2cccnc2)cc1
COc1ccc(NS(=O)(=O)c2ccc(F)cc2F)cn1
O=C(NC1CC1)C1=C[C@H](c2coc3ccccc3c2=O)C[C@H](OCCCCO)O1
O=C(O)c1ccc(N/N=C/c2ccc3ncccc3c2)cc1
COc1cc(CCC(=O)OCC(=O)Nc2cccc(S(N)(=O)=O)c2)cc(OC)c1OC
O=C(COc1nsnc1N1CCOCC1)Nc1ccccc1Cl
Cc1ccccc1N1CC(C(=O)Nc2ccc(S(=O)(=O)N3CCCC3)cc2)CC1=O (configuration not stated)
CCc1cc2c(NC3CCCC3)ncnc2s1
COc1ccc([N+](=O)[O-])cc1N(CC(=O)Nc1ccccc1C(=O)N1CCOCC1)S(C)(=O)=O
COc1cc(CC(=O)Nc2nc(-c3ccc(F)c(F)c3)cs2)cc(OC)c1OC
COC(=O)[C@@H]1CC[C@H](C)[C@@H](c2ccc(C)cc2)N1C(=O)c1ccc(/C=N/O[C@H](C)c2cn([C@@H]3COC[C@H]3O)nn2)cc1
